Experimental findings from PubChem BioAssay are described below.

A number with no mark means an inactive call. For some assays here: Potency and affinity values are given separately. Calls of active or inactive are those of the source. Unless noted, how the calls were made is not given here.

Assay [1] in a line: antimalarial activity against Dd2 strain (AID 2302;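 active means growth inhibition above 50% at the single 2 µM test dose, taken to imply half-maximal potency below 2 µM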;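 further: 0% = DMSO untreated growth and 100% = chloroquine plus artemisinin killed control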). Conditions: P. falciparum Dd2 in RBCs, LDH growth readout, 72 h; at 2 µM; stronger effect = higher value.
The nature of assay [2]: human hepatoma cell viability loss – ATP luminescence, cytotoxicity control for P. falciparum antimalarial project, primary screen (AID 2303;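 active means inhibition above 50%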;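 further: 0% = DMSO wells and 100% = digitonin-killed cells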). Particulars: HepG2 viability, 24-48 h, at 10 µM, stronger effect = higher value.
In assay [3] the target is L-lactate dehydrogenase (Plasmodium falciparum (isolate CDC / Honduras)) (UniProt Q27743). The assay is described as follows: PfLDH activity inhibition – cell lysate, 3D7 strain, counter-screen for P. falciparum growth inhibition project (AID 2304).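 Further: 0% = vehicle and 100% = reference inhibitor.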 Particulars: P. falciparum 3D7 crude extract, LDH APAD/NBT absorbance; at 2 µM; stronger effect = higher value.
Assay [4] in a line: inhibition of 3D7 malaria parasite growth – strain 3D7 (AID 2306).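 Further: 0% = DMSO wells and 100% = chloroquine plus artemisinin control wells.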 Conditions: P. falciparum 3D7 erythrocytic growth, LDH absorbance, 72 h; at 2 µM; stronger effect = higher value.
Assay [5] addresses Calcium-dependent protein kinase 1 (Plasmodium falciparum (isolate 3D7)) (UniProt P62344). The assay is described as follows: PfCDPK1 kinase inhibitors, biochemical, TCAMS library (AID 1159585; cut-off not given, nearly all actives have IC50 up to about 0.98 µM;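 further: inhibitors leave more ATP so luminescence rises with inhibition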). Conditions: recombinant PfCDPK1, Kinase-Glo ATP depletion luminescence.
The target of assay [6] is Plasmodium falciparum protein kinase 6 (PK6, PF3D7_1337100) (UniProt Q8IDW1). The assay is described as follows: PfPK6 kinase inhibitors, biochemical, TCAMS library (AID 1159586). Particulars: recombinant PfPK6, Kinase-Glo ATP depletion luminescence. For orientation: In Kinase-Glo more light means more ATP remaining.
In assay [7] the target is Protein kinase 7 (PK7), Plasmodium falciparum 3D7 (PF3D7_0213400) (UniProt Q7YTF7). In words: inhibition of Plasmodium PK7 catalytic activity – biochemical, TCAMS antimalarial set, Kinase-Glo luminescence (AID 1159587). Particulars: recombinant PfPK7, Kinase-Glo ATP depletion luminescence.
Assay [8] concerns the target Calcium-dependent protein kinase 4 (Plasmodium falciparum (isolate 3D7)) (UniProt Q8IBS5). In words: PfCDPK4 kinase inhibitors, biochemical, TCAMS library (AID 1159588; cut-off not given, nearly all actives have IC50 up to about 0.91 µM). Particulars: recombinant PfCDPK4, Kinase-Glo ATP depletion luminescence.

L-lactate dehydrogenase (Plasmodium falciparum (isolate CDC / Honduras)), sequence (Q27743 whole entry, looked up): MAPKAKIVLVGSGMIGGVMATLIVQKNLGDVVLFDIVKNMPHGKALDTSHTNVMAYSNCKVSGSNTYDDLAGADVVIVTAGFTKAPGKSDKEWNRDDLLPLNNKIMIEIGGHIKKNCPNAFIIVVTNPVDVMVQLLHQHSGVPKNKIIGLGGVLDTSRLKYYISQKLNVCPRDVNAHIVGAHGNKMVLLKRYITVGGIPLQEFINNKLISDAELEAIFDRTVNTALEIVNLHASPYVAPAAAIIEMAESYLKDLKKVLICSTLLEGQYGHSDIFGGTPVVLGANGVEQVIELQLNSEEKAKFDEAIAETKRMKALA
Plasmodium falciparum protein kinase 6 (PK6, PF3D7_1337100), sequence (Q8IDW1 1-305): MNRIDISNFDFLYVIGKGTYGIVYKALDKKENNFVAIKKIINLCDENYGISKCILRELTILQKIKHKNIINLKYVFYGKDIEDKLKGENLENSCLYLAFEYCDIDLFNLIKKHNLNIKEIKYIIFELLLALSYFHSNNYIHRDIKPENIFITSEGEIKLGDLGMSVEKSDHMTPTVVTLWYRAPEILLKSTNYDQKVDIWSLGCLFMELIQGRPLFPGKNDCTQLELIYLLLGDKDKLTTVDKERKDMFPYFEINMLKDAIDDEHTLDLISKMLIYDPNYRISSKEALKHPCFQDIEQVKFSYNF
Calcium-dependent protein kinase 4 (Plasmodium falciparum (isolate 3D7)), sequence (Q8IBS5 whole entry, looked up): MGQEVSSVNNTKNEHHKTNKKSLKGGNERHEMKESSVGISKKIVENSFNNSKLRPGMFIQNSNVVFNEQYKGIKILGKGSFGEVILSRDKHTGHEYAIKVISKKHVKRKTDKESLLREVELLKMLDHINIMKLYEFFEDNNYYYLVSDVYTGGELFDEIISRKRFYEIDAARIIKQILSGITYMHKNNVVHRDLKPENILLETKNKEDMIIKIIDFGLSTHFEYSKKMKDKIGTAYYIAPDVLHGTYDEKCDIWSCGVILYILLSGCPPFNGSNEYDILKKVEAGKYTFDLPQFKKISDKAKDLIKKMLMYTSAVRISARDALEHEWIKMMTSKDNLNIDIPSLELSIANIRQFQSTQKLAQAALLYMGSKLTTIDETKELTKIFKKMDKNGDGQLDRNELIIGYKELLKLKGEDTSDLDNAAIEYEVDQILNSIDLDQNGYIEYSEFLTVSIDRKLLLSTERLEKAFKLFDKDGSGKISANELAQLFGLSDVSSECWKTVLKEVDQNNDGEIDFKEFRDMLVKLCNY
Protein kinase 7 (PK7), Plasmodium falciparum 3D7 (PF3D7_0213400), sequence (Q7YTF7 1-343): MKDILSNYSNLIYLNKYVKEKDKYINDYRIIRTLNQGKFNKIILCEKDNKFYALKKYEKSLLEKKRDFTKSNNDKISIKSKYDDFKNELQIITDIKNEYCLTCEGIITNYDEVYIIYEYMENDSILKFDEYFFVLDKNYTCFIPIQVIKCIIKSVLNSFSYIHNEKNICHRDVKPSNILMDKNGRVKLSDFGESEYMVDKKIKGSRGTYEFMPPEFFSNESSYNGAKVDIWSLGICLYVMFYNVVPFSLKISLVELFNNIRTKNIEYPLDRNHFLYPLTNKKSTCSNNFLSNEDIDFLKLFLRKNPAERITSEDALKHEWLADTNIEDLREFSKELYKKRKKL
Calcium-dependent protein kinase 1 (Plasmodium falciparum (isolate 3D7)), sequence (P62344 whole entry, looked up): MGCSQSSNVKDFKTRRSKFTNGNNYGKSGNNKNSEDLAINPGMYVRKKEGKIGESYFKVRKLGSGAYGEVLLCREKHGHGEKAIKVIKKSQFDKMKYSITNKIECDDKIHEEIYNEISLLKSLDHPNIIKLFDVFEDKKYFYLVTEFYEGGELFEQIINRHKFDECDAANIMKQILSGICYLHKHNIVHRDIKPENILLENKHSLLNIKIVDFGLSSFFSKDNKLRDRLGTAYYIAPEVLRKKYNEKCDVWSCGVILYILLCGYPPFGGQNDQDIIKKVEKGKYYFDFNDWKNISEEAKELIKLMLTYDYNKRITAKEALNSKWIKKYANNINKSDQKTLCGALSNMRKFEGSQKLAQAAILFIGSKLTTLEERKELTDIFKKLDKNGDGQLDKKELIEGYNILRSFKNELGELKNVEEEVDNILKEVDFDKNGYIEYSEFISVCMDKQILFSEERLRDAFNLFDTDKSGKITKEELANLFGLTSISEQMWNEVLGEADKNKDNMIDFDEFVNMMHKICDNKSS

A word on the inhibition: it is the change of the read-out against control, counted positive when it falls. Regarding `O=C(CCc1cnc[nH]1)Nc1cccc(-c2cccc(-c3nc4ccccc4[nH]3)c2)c1`, the growth inhibition in assay [1] was 25%; in assay [4], 101% (active). The inhibition was 8% in assay [2] and 3% in assay [3]. Also, the result in assay [5], in assay [6], in assay [7] and in assay [8] was inactive.
In the case of `CC1(C)N=C(N)N=C(N)N1OCc1ccc2ccccc2c1CON1C(N)=NC(N)=NC1(C)C`, the growth inhibition was 12% in assay [1] and 96% (active) in assay [4]. The inhibition was 8% in assay [2] and 1% in assay [3]. Moreover, the outcome in assay [5], in assay [6], in assay [7] and in assay [8] was inactive.
As for `O=C(N[C@@H](Cc1ccccc1)C(=O)NC1CCCCCC1)c1ccc(O)c(-c2ccc(Cl)c(Cl)c2)c1`, the growth inhibition in assay [1] is 99% (active); in assay [4], 92% (active). The inhibition is -6% in assay [2] and -9% in assay [3]. The outcome in assay [5], in assay [6], in assay [7] and in assay [8] was inactive.
For `CC(NC(=O)c1cc(-c2ccccc2)nc2c1cnn2C(C)C)C1CC1` (configuration not stated), the growth inhibition is 88% (active) in assay [1] and 101% (active) in assay [4]. Also, the inhibition in assay [2] is 35%; in assay [3] it was -2%. The outcome in assay [5], in assay [6], in assay [7] and in assay [8] was inactive.
As for `COc1ccc(NC(=O)N2CCc3ccc(OCCN(C(C)C)C(C)C)cc32)cc1C(F)(F)F`, the growth inhibition in assay [1] is 6%; in assay [4], 90% (active). Moreover, the inhibition was -1% in assay [2] and -2% in assay [3]. Also, the outcome in assay [5], in assay [6], in assay [7] and in assay [8] was inactive.
Take `O=C(NCCCCN1CCN(c2cccc3c2CCCC3)CC1)c1ccc(NC(=O)c2ccc(Cl)cc2)cc1`: the growth inhibition in assay [1] was 85% (active); in assay [4], 101% (active). For the same compound, the inhibition in assay [2] is 35%; in assay [3] it was 3%. In addition, the outcome in assay [5], in assay [6], in assay [7] and in assay [8] was inactive.
Take `Cc1[nH]c(C)c(-c2ccc(Oc3ccc(Cl)cc3Cl)cc2)c(=O)c1Br`: the values for the growth inhibition in assay [1] and in assay [4] were 94% (active) and 98% (active), respectively. For the same compound, the inhibition in assay [2] is 3%; in assay [3] it was -5%. Also, the outcome in assay [5], in assay [6], in assay [7] and in assay [8] was inactive.
For the compound `O=C(Nc1cc(C(F)(F)F)cc(C(F)(F)F)c1)N1CCC(CCN2CCC(c3c[nH]c4ccccc34)CC2)CC1`, the growth inhibition in assay [1] is 16%; in assay [4] it was 91% (active). The inhibition in assay [2] was 17%; in assay [3] it was 6%. The result in assay [5], in assay [6], in assay [7] and in assay [8] was inactive.
Take `Cc1occc1C(=O)Nc1nc(-c2ccccn2)nc2ccsc12`: the growth inhibition in assay [1] and in assay [4] was 98% (active) in each case. Further, the results for the inhibition in assay [2] and in assay [3] were 68% (active) and 5%, respectively. Further, the result in assay [5], in assay [6], in assay [7] and in assay [8] was inactive.
Take `COc1ccc(-c2cc(C(=O)N[C@@H](CC3CCCCC3)C(=O)NCCN3CCCC3)ccc2O)cc1`: the results for the growth inhibition in assay [1] and in assay [4] were 12% and 90% (active), respectively. Moreover, the inhibition in assay [2] is 12%; in assay [3] it was 2%. Besides, the result in assay [5], in assay [6], in assay [7] and in assay [8] was inactive.
On to `COc1ccc(C(=O)O)cc1OCc1ccccc1`, for which the growth inhibition in assay [1] is -3%; in assay [4] it was 99% (active). Moreover, the inhibition in assay [2] is -3%; in assay [3] it was 3%. For the same compound, the result in assay [5], in assay [6], in assay [7] and in assay [8] was inactive.
As to `Cc1cc(NCCCCCCCCNc2cc(C)nc3ccccc23)c2ccccc2n1`, the growth inhibition in assay [1] is -1%; in assay [4], 101% (active). Further, the figures for the inhibition in assay [2] and in assay [3] were 59% (active) and -1%, respectively. Besides, the result in assay [5], in assay [6], in assay [7] and in assay [8] was inactive.
Take `O=[N+]([O-])c1cccc(CNCC2CCN(Cc3ccc(-c4ccccc4)cc3)CC2)c1`: the figures for the growth inhibition in assay [1] and in assay [4] were 91% (active) and 101% (active), respectively. The inhibition is 28% in assay [2] and 6% in assay [3]. Besides, the outcome in assay [5], in assay [6], in assay [7] and in assay [8] was inactive.
Consider `COc1ccc(C2C(C(=O)Nc3ccc4c(c3)OCO4)c3cc(OC)c(OC)cc3C(=O)N2C)cc1` (configuration not stated), for which the growth inhibition was 54% (active) in assay [1] and 89% (active) in assay [4]. Besides, the results for the inhibition in assay [2] and in assay [3] were 12% and -4%, respectively. Moreover, the outcome in assay [5], in assay [6], in assay [7] and in assay [8] was inactive.
As to `CC(=O)N(C)/N=C/[C@H](CCc1ccccc1)NC(=O)[C@H](CC(C)C)NC(=O)c1cccc(OCCN2CCOCC2)c1`, the growth inhibition was 65% (active) in assay [1] and 89% (active) in assay [4]. The inhibition in assay [2] and in assay [3] was 5% each time. The result in assay [5], in assay [6], in assay [7] and in assay [8] was inactive.
On to `CN1CCN(c2ccc(-c3cccc(NC(=O)c4cccc(Cl)c4)c3)nn2)CC1`, for which the figures for the growth inhibition in assay [1] and in assay [4] were 37% and 94% (active), respectively. In addition, the figures for the inhibition in assay [2] and in assay [3] were 5% and -2%, respectively. Besides, the outcome in assay [5], in assay [6], in assay [7] and in assay [8] was inactive.
As for `CC(C)C[C@@H](/C=N/NC(N)=O)NC(=O)[C@H](CC(C)C)NC(=O)[C@H](CC(C)C)NC(=O)OCc1ccccc1`, the growth inhibition is 99% (active) in assay [1] and 100% (active) in assay [4]. For the same compound, the figures for the inhibition in assay [2] and in assay [3] were 41% and -1%, respectively. In addition, the result in assay [5], in assay [6], in assay [7] and in assay [8] was inactive.
In the case of `CN(C)CCNCc1ccc(-c2ccc(-c3nc4ccc(F)cc4[nH]3)cc2)cc1`, the growth inhibition in assay [1] was 99% (active); in assay [4], 101% (active). Moreover, the inhibition was 8% in assay [2] and -4% in assay [3]. In addition, the result in assay [5], in assay [6], in assay [7] and in assay [8] was inactive.
Consider `Cc1ccc(N2C(N)=NC(N)=NC2(C)C)cc1`, for which the growth inhibition was 20% in assay [1] and 96% (active) in assay [4]. Further, the inhibition in assay [2] is 43%; in assay [3], 0%. Moreover, the result in assay [5], in assay [6], in assay [7] and in assay [8] was inactive.
